Molecules are shown by their SMILES. “And” between values parts separate entries of the source, which are not always exact repeats. Identical values can stand only once. Some structures have more than one record in an assay (separate samples or runs), and their calls can disagree. The source made the active and inactive calls. Rule as the data show it: active = fold change permeability below about 0.7 or above about 1.3; inactive = in between. Positions of bridges follow the written chain, without caps; N, C: chain ends. Non-standard residues stand in square brackets, D forms with d. Residues, ends and D or L forms follow the SMILES beside them. hArg = N=C(N)NCCCC[CH](N)C(=O)O; Mpa = O=C(O)CCS

A short description of this assay: compounds altering in vitro BBB leakiness – cell-based, FITC-avidin fluorescence, HTS, primary screen (AID 1963498). Also: test concentration not given here. The settings on record: brain endothelial barrier, actives lie on both sides.
For the molecule `Nc1ccc(S(=O)(=O)Nc2ccnn2-c2ccccc2)cc1`, the fold change permeability was 1.2 (inactive).

Regarding `Cc1ccc(O)c(N=Nc2ccccc2)n1`, the fold change permeability is 1.2 (inactive).

Regarding `C=C(C)C1CC=C(C(=O)O)CC1` (centres undefined), the fold change permeability was 0.9 (inactive). Take `NC(=O)C1CSSCCC(=O)NC(CCCCN=C(N)N)C(=O)NCC(=O)NC(CC(=O)O)C(=O)NC(Cc2c[nH]c3ccccc23)C(=O)N2CCCC2C(=O)N1` (centres undefined) ([Mpa][hArg]GDWPC-NH2; disulfide 1-7; configuration not given here): the fold change permeability is 0.9 (inactive). The figure for `Cc1ccc(C(=O)Nc2sc(Nc3ccccc3)nc2C(N)=O)cc1` is 1.3 (active). With `COc1ccccc1N1CCN(CCN(C(=O)c2ccc(F)cc2)c2ccccn2)CC1`, the fold change permeability was 0.8 (inactive). With `O=C(NCCN1CCOCC1)c1ccc(Cl)cc1` the figure was 0.8 (inactive); with `CCCN(CCC)C(=O)C(CCC(=O)O)NC(=O)c1ccccc1` (centres undefined), 0.7 (active); with `Cc1nc2n(c(=O)c1CCN1CCC(c3noc4cc(F)ccc34)CC1)CCCC2O` (centres undefined), 1 (inactive). With `Nc1nc(N)c2nc(CNc3ccc(C(=O)N[C@@H](CCC(=O)O)C(=O)O)cc3)cnc2n1` the figure was 0.9 (inactive).

Regarding `CCc1cccc2c3c([nH]c12)C(CC)(CC(=O)O)OCC3` (centres undefined), the fold change permeability is 1.3 (active). The figure for `CCOC(=O)C1=C(C)NC(C)=C(C(=O)OC)C1c1cccc(Cl)c1Cl` (centres undefined) is 1.2 (inactive). The figure for `N[C@@H](CC(=O)O)C(=O)O` is 1 (inactive); for `C=C1C(=O)O[C@@H]2[C@H]3O[C@]3(C)CC/C=C(\C)CC[C@@H]12` it is 1.3 (active); for `O=C1NCC2(CCN(CCc3ccccc3)CC2)O1` it is 1 (inactive). As for `O=C1NC(=O)C(c2ccccc2)(c2ccccc2)N1`, the fold change permeability is 1.3 (active) and 1.1 (inactive). With `CN(C)CC(O)Cn1c2ccc(Br)cc2c2cc(Br)ccc21` (centres undefined) the figure was 1.5 (active); with `CN1CCC(=C2c3ccccc3CCn3c(C=O)cnc32)CC1`, 1 (inactive); with `Cc1cc(Nc2cc(N3CCN(C)CC3)nc(Sc3ccc(NC(=O)C4CC4)cc3)n2)n[nH]1`, 1.6 (active). For the molecule `COc1ccccc1N1CCN(CCCNc2c(C)c(=O)n(C)c(=O)n2C)CC1`, the fold change permeability was 1.5 (active). With `CC(=O)O[C@H]1CC[C@@]2(C)C(=CC[C@@H]3[C@@H]2CC[C@]2(C)C(c4cccnc4)=CC[C@@H]32)C1` the figure was 1.8 (active). As for `O=C(O)CCCCN(CCc1ccccc1OCc1ccc(CCc2ccccc2)cc1)Cc1ccc(C(=O)O)cc1`, the fold change permeability is 1.2 (inactive). With `O=C1Cc2c([nH]c3ccc(Br)cc23)-c2ccccc2N1` the figure was 0.7 (active); with `CC(=O)Oc1cc(C(F)(F)F)ccc1C(=O)O`, 0.8 (inactive); with `CCOC(=O)C1=C(C)NC(C)=C(C(=O)OC)C1c1cccc([N+](=O)[O-])c1` (centres undefined), 0.8 (inactive). On to `CN(C)CCCC1(c2ccc(F)cc2)OCc2cc(C#N)ccc21` (centres undefined), for which the fold change permeability was 0.9 (inactive). Take `O=c1oc(Cl)c(Cl)c2ccccc12`: the fold change permeability was 1.4 (active). In the case of `NC/C=C\C(=O)O`, the fold change permeability was 1.2 (inactive).

Regarding `C=CC[C@H](N)C(=O)O`, the fold change permeability is 1 (inactive).

For `Nc1nc2ccc(Cl)cc2c2nc(-c3ccco3)nn12`, the fold change permeability is 1.3 (active). Turning to `CCCCOc1ccc(CC/C=C2\SC(=O)N(CCN)C2=O)cc1`, the fold change permeability was 1.6 (active). With `NC(N)=S` the figure was 1.3 (active); with `NC1C=CC=C(C(=O)O)C1` (centres undefined), 0.9 (inactive); with `COc1ccc2cccc(CCNC(C)=O)c2c1`, 0.8 (inactive). The figure for `N[C@@H](CCCC(=O)O)C(=O)O` is 1.1 (inactive). As to `Cc1[nH]c(=O)c(C#N)cc1-c1ccncc1`, the fold change permeability is 0.8 (inactive). The figure for `CCCCCCCC/C=C\CCCCCCCC(=O)O` is 0.9 (inactive); for `CN(C)CCC=C1c2ccccc2C=Cc2ccccc21` it is 1.1 (inactive). In the case of `CN1CCN(CCCN2c3ccccc3Sc3ccc(Cl)cc32)CC1`, the fold change permeability was 1 (inactive).

For the origin of these results see PubChem BioAssay.
